D2 PAM-1 = positive allosteric modulators of human D2 dopamine receptor | P14416 | HEK293 T-REx D2, calcium flux, EC20 dopamine potentiation | potentiation, % at 10 µM | 340,000 tested, 0.34% active;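 active means potentiation over 3 SD above the plate norm, cut at about 30% in these data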; further: 0% is about no effect
Target sequence (P14416 whole entry, looked up): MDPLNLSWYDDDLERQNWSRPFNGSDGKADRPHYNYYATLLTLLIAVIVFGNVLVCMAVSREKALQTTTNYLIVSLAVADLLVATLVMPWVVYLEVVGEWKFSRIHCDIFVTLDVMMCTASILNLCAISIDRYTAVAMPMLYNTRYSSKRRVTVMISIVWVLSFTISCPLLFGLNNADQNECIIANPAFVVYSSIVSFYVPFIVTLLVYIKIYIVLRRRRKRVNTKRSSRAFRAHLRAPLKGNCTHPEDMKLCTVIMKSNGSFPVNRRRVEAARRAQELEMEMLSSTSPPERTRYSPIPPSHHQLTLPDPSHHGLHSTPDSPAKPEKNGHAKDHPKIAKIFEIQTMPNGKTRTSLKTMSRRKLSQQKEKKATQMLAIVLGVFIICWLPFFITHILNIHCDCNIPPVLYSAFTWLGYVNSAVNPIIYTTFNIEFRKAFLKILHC
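Tetracycline-induced Hek293 Trex D2 cells, force-coupled to calcium, loaded with no-wash calcium dye. Compound added with 180 s kinetic read for agonism, then EC20 dopamine and a further 180 s read for potentiation.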
D2 ag-1 = D2 dopamine receptor (human) agonism. activation, % at 2 µM. HEK293 T-REx D2 cells, calcium flux agonist mode. 340,000 tested, 0.53% active. P14416;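 active means activation over 3 SD above normal in the single-dose calcium agonist read, cut at about 30% in these data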; further: 0% is about no effect
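Tetracycline-induced HEK293 T-REx cells with force-coupled D2 receptor, plated overnight at 30 C, loaded with no-wash calcium dye. After a 10 s baseline, compound was pin-added and calcium flux read kinetically for 180 s; calcium rises flagged agonists.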
D2 PAM-2 = positive allosteric modulators of human D2 dopamine receptor. P14416. DiscoveRx D2 beta-arrestin cells, luminescence, 90 min; 100% = 57 uM dopamine signal. potentiation, % (no concentration beside the values). 360,000 tested, 0.23% active. AID 624464; in the data active means potentiation above about 50%; inconclusive means mostly about 30% to 49%
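PathHunter beta-arrestin assay in DiscoveRx D2 cells. Compounds were added with an EC20 of dopamine (50 nM final) for 90 min at 37 deg C. Luminescence was read 1 h after detection reagent, with 57 uM dopamine as the EC100 control.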
D2 ag-2 = agonists of human D2 dopamine receptor (beta-arrestin). 360,000 tested, 0.084% active. AID 624465. activation, % (concentration not given with the values). DiscoveRx PathHunter D2 beta-arrestin, luminescence, 90 min; 100% = 57 uM dopamine signal; in the data active means activation above about 40%; inconclusive means between about 15% and that limit
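Agonist mode: compounds alone added to overnight-plated D2 PathHunter cells for 90 min at 37 C, with 57 uM final dopamine (EC100) defining full response. Beta-arrestin recruitment detected by chemiluminescent reagent, read after 1 h at ambient temperature.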
D2 antagonist = antagonists of human D2 dopamine receptor; P14416; HEK293 TREx D2 cells, calcium flux, dopamine EC80; inhibition, % at 10 µM; 340,000 tested, 2% active; AID 485344; in the data active means inhibition above about 30%; inactive means below that, where a call was filed; further: 0% is about no effect
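Calcium flux kinetic readout in an inducible HEK293 TREx D2 line plated overnight at 30 C. After 180 s compound exposure, an EC80 dopamine challenge follows with another 180 s kinetic read to detect antagonism.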
Active calls of the source: *; ? = inconclusive; / = no result shown; ! = not confirmed by another sample. Most compounds without a hit are left out; they make up all but 2.4% or so of the library.

SMILES | D2 PAM-1 | D2 ag-1 | D2 PAM-2 | D2 ag-2 | D2 antagonist
CC(=O)Nc1cccc(-c2csc(C(C)(NC(C)=O)c3ccccc3)n2)c1 (stereo unspecified) | / | / | -10.8 | -4.8 | /
COc1cc(-c2noc(-c3ccc(NCc4cccnc4)c([N+](=O)[O-])c3)n2)cc(OC)c1OC | -7.0 | -1.1 | / | / | /
Clc1ccc(-c2csc(N/N=C/c3ccc4c(c3)OCO4)n2)cc1 | 4.3 | -0.1 | 6.5 | -0.4 | 34.8*
CCCCCCOc1ccc(/C=C/C(=O)Nc2sc3c(c2C(=O)OC)CCC3)cc1OC | 5.0 | 0.4 | / | / | /
O=C(Nc1ccc(F)c(Cl)c1)C1CCCN(c2cnccn2)C1 (stereo unspecified) | 31.9*! | 0.1 | -30.4 | 0.7 | 7.6
Cc1ccc(N2CC(C(=O)N3CCC(c4nc5ccccc5[nH]4)CC3)CC2=O)cc1C (stereo unspecified) | -11.3 | -0.3 | -7.0 | 0.7 | 33.6*
COc1cccc(/C=N/Nc2ccc(S(=O)(=O)O)cc2)c1O | / | / | 7.9 | -0.2 | /
CCc1cccc(C)c1NC(=O)CSc1nc(C)c(C)o1 | 11.4 | -0.1 | -32.5 | -1.4 | -7.7
CCOc1ccccc1OCCCNCc1ccco1 | -25.1 | -0.3 | -15.0 | -4.0 | 30.6*
O=C(/C=C/c1ccc2c(c1)OCO2)Nc1nc(-c2ccccc2)cs1 | -2.2 | -0.4 | -9.2 | -0.2 | -10.0
Cc1ccc(CO/N=C\Cc2snc(Sc3ncc(C(F)(F)F)cc3Cl)c2C#N)cc1 | -0.5 | 0.3 | 10.6 | 2.1 | 33.5*
CCOC(=O)c1ccc2c(c1)N(C)C(=O)c1ccccc1S2 | -0.6 | 1.2 | -3.3 | -1.7 | -1.5
CCN(CC)CCCNC(=O)C(C)Sc1nc(-c2ccccc2)cc(C(F)(F)F)n1 (stereo unspecified) | -8.3 | -0.2 | -10.5 | -2.7 | 31.2*
CCN1CCN(CCCOc2ccccc2-c2ccccc2)CC1 | 4.5 | -1.9 | -21.5 | -0.4 | -6.8
CCC(=O)c1ccccc1OCCN1CCN(Cc2ccccc2)CC1 | -26.4 | -1.0 | -6.6 | -7.3 | 110.0*
CCc1nnc(NC(=O)c2ccc(S(=O)(=O)N3CCCC(C)C3)cc2)s1 (stereo unspecified) | 34.8* | -0.8 | -2.9 | -2.1 | 0.0
Cc1cccc(C(=O)NCCC(=O)N2CCc3ccccc3C2)c1 | -10.6 | 0.0 | -4.9 | -1.8 | 32.1*
CCCN(CC(=O)Nc1ccccc1C)C(=O)c1cnc(C)cn1 | / | / | -16.8 | -6.5 | /
CCOC(=O)CCCc1c[nH]c2ccccc12 | -12.0 | -0.3 | 1.9 | -2.1 | 5.8
COC(=O)[C@]1(CC(C)C)N[C@H](c2ccc(SC3CCCCC3)c(OC)c2)[C@@H]2C(=O)N(C)C(=O)[C@@H]21 | 32.3* | -0.2 | -7.8 | -0.6 | 0.2
CCN(C(=O)c1c(OC)cccc1OC)c1nnc(-c2cccnc2)s1 | 51.7* | -0.3 | 0.1 | 1.5 | -12.6
CN(Cc1ccccc1)C(=O)c1ccc(NC(=O)c2ccccc2)cc1 | 36.9* | -0.1 | -10.6 | -1.8 | -16.8
CCN1CCN(CCC(=O)Nc2cc(C)ccc2C)CC1 | 5.9 | 0.1 | -4.2 | 1.6 | 20.8
COC(=O)CN1C(=O)N/C(=C/c2cc3c(cc2OC)OCO3)C1=O | 35.2* | -0.3 | 15.1 | -4.8 | 29.2
N/C(Cc1ccc(Cl)c(Cl)c1)=N\OC(=O)c1ccc(Br)o1 | -10.7 | 1.0 | 60.1* | ? | 1.5
SMILES | D2 PAM-1 | D2 ag-1 | D2 PAM-2 | D2 ag-2 | D2 antagonist
Cc1noc(-c2ccc(-c3noc(-c4cccc(F)c4)n3)cc2)n1 | 13.5 | / | / | / | /
COC(=O)c1ccc(NC(C)C(=O)OC)c([N+](=O)[O-])c1 (stereo unspecified) | -10.1 | -0.8 | 2.7 | 1.2 | 42.8*
COc1ccc(OC)c(NC(=O)CSC2=Nc3ccccc3C3=NC(CCC(=O)NCc4ccccc4)C(=O)N23)c1 (stereo unspecified) | -0.6 | -0.9 | / | / | /
COc1ccc(OCC(=O)Nc2ccc3c(c2)nc(CCN2CCN(c4ccccn4)CC2)n3C)cc1 | / | / | -17.8 | 6.8 | /
CC(=O)NCC(=O)N(Cc1ccco1)C1(C(=O)NC2CCCCC2)CCCCC1 | -0.4 | 0.8 | -18.4 | -4.8 | 72.5*
Cc1ccc(C(=O)NNC(=O)c2csc(N3CCOCC3)n2)o1 | -4.5 | 0.3 | -15.7 | -2.8 | 16.7
COc1ccccc1N(CC(O)Cn1c(C)nc2ccccc21)S(=O)(=O)c1ccccc1 (stereo unspecified) | 10.9 | 1.1 | 4.9 | 1.3 | -11.5
O=C(N/N=C/c1c(F)cccc1Cl)c1ccc(Cn2cc(Br)cn2)o1 | -7.0 | -3.2 | -11.0 | -4.0 | -7.2
Cc1ccc(N(CC(=O)NCc2ccc(F)cc2)S(=O)(=O)c2cccs2)cc1 | -11.7 | 1.0 | 0.6 | 3.2 | 45.6*
CCOC(=O)c1c(-c2ccc(C)cc2)csc1NC(=O)c1cc(=O)c2cc(C)cc(C)c2o1 | 15.7 | -1.3 | / | / | /
COc1ccc(S(=O)(=O)N2CCC(C(=O)NCCN3CCOCC3)CC2)cc1C | -4.2 | 0.9 | -10.1 | -3.6 | 34.2*
Cc1ccc(C(=O)OCc2nnc(-c3ccccc3)o2)o1 | 32.1* | 0.6 | 6.2 | -2.6 | 17.0
O=C(O)CCC(=O)Nc1ccc(C(=O)N2CCCCC2)cc1 | 32.6* | -0.9 | -10.2 | -2.9 | 6.4
Oc1ccc2ccccc2c1C=NC12CN3CCN(CN(C3)C1)C2 | / | / | 102.5* | 11.5 | /
CC(C)n1cc(C(=O)c2ccccc2O)cc(C#N)c1=O | -2.4 | 0.2 | -8.9 | -2.9 | -8.1
COCCn1c(SCC(=O)c2ccc(F)cc2)nnc1C(C)C | 11.1 | -1.2 | -17.5 | -3.2 | 13.5
NC(=O)CSc1nnc(-c2cnccn2)n1-c1ccccc1 | 36.2* | 0.5 | -6.4 | -0.4 | -19.6
Cc1ccc(C2C3=C(CC(C)(C)CC3=O)Nc3n[nH]c(C)c32)cc1 (stereo unspecified) | 12.8 | 0.3 | -6.7 | -0.2 | -33.3
COc1ccc(OC)c(NC(=O)Nc2nc(C(C)N)cs2)c1 (stereo unspecified) | / | / | -16.2 | -2.4 | /
O=C(CNC(=S)N(CCCN1CCOCC1)Cc1cccs1)NC1CCCCC1 | -20.0 | 1.5 | -21.6 | -5.1 | -21.6
CC1=CC(C)(C)Nc2ccc(OC(=O)CN3C(=O)c4ccccc4C3=O)cc21 | 5.2 | -1.6 | 113.2* | 14.7 | 1.5
O=C(OCc1nnc(-c2ccccc2)o1)c1cc(S(=O)(=O)N2CCOCC2)c(Cl)cc1Cl | -3.1 | 0.3 | 2.7 | -0.9 | 37.5*
O=C(Nc1ccc(F)cc1)N1CCn2c(nc3ccccc32)C1 | 3.4 | 0.6 | -8.1 | -1.4 | 33.4*
CC(Nc1oc(-c2ccco2)nc1C#N)c1ccccc1 (stereo unspecified) | -1.1 | -1.6 | -21.6 | -0.9 | -6.8
CCOc1ccccc1NC(=O)CSc1nnc2c(CC)c(C)nc(N)n12 | / | 2.8 | -4.8 | -1.4 | 35.2*
O=C(C1CC(=O)N(c2ccc(F)cc2)C1)N1CCC(c2nc3ccccc3[nH]2)CC1 (stereo unspecified) | -20.5 | -0.1 | -10.1 | 1.4 | -12.6
